# Results from the supplement of paper PMC8728848.
# The sample as a whole holds a higher share of the strongest signals than the screen did.
# B1: SP15308A-bot-339-19-339 (Bacteroides ovatus) (protein)
# chain: ACNNEWEDEQYEQYISFKSPIPAGGEGVTDIYVRYKEDGKVTYRLPIVVSGSTTNTLDREVHIAVDKDTLETLNIERFSIHRPGLWYTALEEDKYDFPKTVHISAGSSVEQLNIDFNLQGIDMLEKWVLPLTIVDDPSYNYKSHPRKNYAKALLRVIPFNNYSGSYTSSAMKVYTYINGKPDTNARTANKRTGYVINDNTVFFYAGLISEDLDKEVREKYKINVHFNEDGTLHMEQGDPTNKMKFELIGTPTYSKTSVMDATRPYLERRYVQIMFEYDFEDFSYGGNGVDVIPIKYKVEGSMTLQRNINTQIPDEDQQIEW
# Columns and labels:
# Assay in all cases: glycan array binding signal (z-score within array); higher = stronger binding
# Conditions in all cases: glycan notation: IUPAC condensed, linker removed
# [1] = molecular target: Fuc(a1-2)Gal(b1-3)GlcNAc(b1-2)Man(a1-3)[Fuc(a1-2)Gal(b1-3)GlcNAc(b1-2)Man(a1-6)]Man(b1-4)GlcNAc(b1-4)[Fuc(a1-6)]GlcNAc
# Method in brief: (§1)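 Arrays were curated from the Consortium for Functional Glycomics database, 3228 in total, and kept only where the protein sequence was available. Binding is expressed as a within-array Z-score. This score was averaged across arrays of the same protein sequence at different concentrations or buffers and across linkers, and negative values can be read as non-binding.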
# [2] = molecular target: Fuc(a1-2)Gal(b1-3)GlcNAc(b1-3)[Gal(b1-4)GlcNAc(b1-6)]Gal(b1-4)Glc
# Method in brief: as §1
# [3] = molecular target: Fuc(a1-2)[Gal(a1-3)]Gal(b1-4)GlcNAc(b1-3)[Fuc(a1-2)[Gal(a1-3)]Gal(b1-4)GlcNAc(b1-6)]GalNAc
# Method in brief: as §1
# [4] = molecular target: Fuc(a1-2)[GalNAc(a1-3)]Gal(b1-3)GlcNAc(b1-3)GalNAc
# Method in brief: as §1
# [5] = molecular target: Fuc(a1-2)[GalNAc(a1-3)]Gal(b1-4)GlcNAc(b1-3)Gal(b1-4)GlcNAc(b1-3)Gal(b1-4)GlcNAc
# Method in brief: as §1
# [6] = molecular target: Fuc(a1-3)[Gal(b1-4)]GlcNAc(b1-2)Man
# Method in brief: as §1
# [7] = molecular target: Fuc(a1-4)GlcNAc
# Method in brief: as §1
# [8] = molecular target: Gal(a1-3)[Gal(a1-4)]Gal(b1-4)GlcNAc
# Method in brief: as §1
# [9] = molecular target: Gal(a1-4)Gal(b1-4)GlcNAc
# Method in brief: as §1
# [10] = molecular target: Gal(a1-6)Glc
# Method in brief: as §1
# [11] = molecular target: Gal(b1-2)Gal
# Method in brief: as §1
# [12] = molecular target: Gal(b1-3)GlcNAc
# Method in brief: as §1
# [13] = molecular target: Gal(b1-3)GlcNAc(a1-3)Gal(b1-4)GlcNAc
# Method in brief: as §1
# [14] = molecular target: Gal(b1-3)GlcNAc(b1-2)Man
# Method in brief: as §1
# [15] = molecular target: Gal(b1-3)GlcNAc(b1-3)Gal(b1-4)Glc
# Method in brief: as §1
# [16] = molecular target: Gal(b1-3)GlcNAc(b1-3)GalNAc
# Method in brief: as §1
# [17] = molecular target: Gal(b1-4)GlcNAc(b1-2)[Gal(b1-4)GlcNAc(b1-6)]Man(a1-6)[GlcNAc(b1-4)][Gal(b1-4)GlcNAc(b1-2)Man(a1-3)]Man(b1-4)GlcNAc(b1-4)GlcNAc
# Method in brief: as §1
# [18] = molecular target: Gal(b1-4)GlcNAc(b1-3)Gal(b1-4)GlcNAc(b1-3)Gal(b1-4)GlcNAc(b1-2)Man(a1-3)[Gal(b1-4)GlcNAc(b1-3)Gal(b1-4)GlcNAc(b1-3)Gal(b1-4)GlcNAc(b1-2)Man(a1-6)]Man(b1-4)GlcNAc(b1-4)[Fuc(a1-6)]GlcNAc
# Method in brief: as §1
# [19] = molecular target: Gal(b1-4)GlcNAc(b1-3)Gal(b1-4)GlcNAc(b1-3)Gal(b1-4)GlcNAc(b1-3)Gal(b1-4)GlcNAc(b1-3)Gal(b1-4)GlcNAc(b1-2)[Gal(b1-4)GlcNAc(b1-3)Gal(b1-4)GlcNAc(b1-3)Gal(b1-4)GlcNAc(b1-3)Gal(b1-4)GlcNAc(b1-3)Gal(b1-4)GlcNAc(b1-6)]Man(a1-6)[Gal(b1-4)GlcNAc(b1-3)Gal(b1-4)GlcNAc(b1-3)Gal(b1-4)GlcNAc(b1-3)Gal(b1-4)GlcNAc(b1-3)Gal(b1-4)GlcNAc(b1-2)Man(a1-3)]Man(b1-4)GlcNAc(b1-4)[Fuc(a1-6)]GlcNAc
# Method in brief: as §1
# [20] = molecular target: Gal3S(b1-3)GalNAc
# Method in brief: as §1
# [21] = molecular target: Gal3S(b1-4)Glc
# Method in brief: as §1
# [22] = molecular target: Gal3S4S(b1-4)GlcNAc
# Method in brief: as §1
# [23] = molecular target: GalNAc(a1-3)GalNAc
# Method in brief: as §1
# [24] = molecular target: GalNAc(b1-4)GlcNAc
# Method in brief: as §1
# [25] = molecular target: GalNAc(b1-4)GlcNAc(b1-2)Man(a1-3)[GalNAc(b1-4)GlcNAc(b1-2)Man(a1-6)]Man(b1-4)GlcNAc(b1-4)GlcNAc
# Method in brief: as §1
# [26] = molecular target: GlcA(b1-3)GlcNAc
# Method in brief: as §1
# [27] = molecular target: GlcNAc(a1-4)Gal(b1-4)GlcNAc(b1-3)Gal(b1-4)Glc
# Method in brief: as §1
# [28] = molecular target: GlcNAc(b1-2)Man(a1-3)[GlcNAc(b1-4)][GlcNAc(b1-2)Man(a1-6)]Man(b1-4)GlcNAc(b1-4)[Fuc(a1-6)]GlcNAc
# Method in brief: as §1
# [29] = molecular target: GlcNAc(b1-2)[GlcNAc(b1-4)]Man(a1-3)[GlcNAc(b1-4)][GlcNAc(b1-2)Man(a1-6)]Man(b1-4)GlcNAc(b1-4)GlcNAc
# Method in brief: as §1
# [30] = molecular target: GlcNAc(b1-2)[GlcNAc(b1-4)]Man(a1-3)[GlcNAc(b1-4)][GlcNAc(b1-2)[GlcNAc(b1-6)]Man(a1-6)]Man(b1-4)GlcNAc(b1-4)GlcNAc
# Method in brief: as §1
binder,measurement,setting,value
B1,glycan array binding signal (z-score),[1],0.285
same,glycan array binding signal (z-score),[2],-0.461
same,glycan array binding signal (z-score),[3],8.34
same,glycan array binding signal (z-score),[4],0.521
same,glycan array binding signal (z-score),[5],0.178
same,glycan array binding signal (z-score),[6],0.187
same,glycan array binding signal (z-score),[7],19.1
same,glycan array binding signal (z-score),[8],1.28
same,glycan array binding signal (z-score),[9],0.261
same,glycan array binding signal (z-score),[10],0.432
same,glycan array binding signal (z-score),[11],0.055
same,glycan array binding signal (z-score),[12],0.061
same,glycan array binding signal (z-score),[13],0.217
same,glycan array binding signal (z-score),[14],2.76
same,glycan array binding signal (z-score),[15],-0.437
same,glycan array binding signal (z-score),[16],0.029
same,glycan array binding signal (z-score),[17],-0.304
same,glycan array binding signal (z-score),[18],2.77
same,glycan array binding signal (z-score),[19],0.968
same,glycan array binding signal (z-score),[20],0.97
same,glycan array binding signal (z-score),[21],0.257
same,glycan array binding signal (z-score),[22],0.201
same,glycan array binding signal (z-score),[23],1.35
same,glycan array binding signal (z-score),[24],1.18
same,glycan array binding signal (z-score),[25],1.54
same,glycan array binding signal (z-score),[26],-0.486
same,glycan array binding signal (z-score),[27],0.185
same,glycan array binding signal (z-score),[28],-0.474
same,glycan array binding signal (z-score),[29],1.11
same,glycan array binding signal (z-score),[30],-0.391
